Results taken from PubChem BioAssay (Tox21).
Where “and” joins values, the source holds several entries; their conditions need not be identical. Equal entries are not always repeated. Records with an inconclusive call do not appear. Calls of active or inactive are those of the source. Unless noted, calls come from the whole dose curve; as a rule, active = well fitted curve in the direction sought with a large enough effect in the repeat runs; inconclusive = weak or mixed curves; inactive = no such curve, though single readings can be large; an effect the other way counts as inactive or inconclusive.

Tests used:
[1] = qHTS assay for small molecule agonists of the p53 signaling pathway (AID 651631; calls by dose curve; note: nearly all actives have a fitted effect of over 15% in size; note: potency is the fitted concentration of half-maximal effect)
Method in brief: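 Testing took place in human colorectal HCT-116 cells with stable p53RE-driven beta-lactamase. After 16 h of compound exposure at 37 °C, a FRET substrate was added and fluorescence recorded 2 h later.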

[2] = qHTS assay for small molecules that induce genotoxicity in human embryonic kidney cells expressing luciferase-tagged ATAD5 (AID 651632); note: nearly all actives have a fitted effect of over 15% in size
Method in brief: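 Genotoxicity read-out via ATAD5-luciferase: HEK293T cells, 16 hr compound incubation at 37C, Amplite detection.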

[3] = qHTS assay for small molecule agonists of the p53 signaling pathway - cell viability (AID 651633; calls by dose curve; note: nearly all actives have a fitted effect of over 30% in size)
Method in brief: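 p53RE-bla cells were treated with compound for 16 hours at 37 C. Cytotoxicity was then measured as CellTiter-Glo luminescence after 30 min at room temperature.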

[4] = qHTS assay for small molecules that induce genotoxicity in human embryonic kidney cells expressing luciferase-tagged ATAD5 - cell viability (AID 651634; calls by dose curve; note: nearly all actives have a fitted effect of over 25% in size)
Method in brief: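 Live-cell protease activity (CellTiter-Fluor, fluorescence) indicates viability. HEK293T cells with luciferase-tagged ATAD5; 15.5 hr compound treatment at 37C.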

[5] = qHTS assay for small molecule disruptors of the mitochondrial membrane potential (AID 720635)
Method in brief: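 HepG2 cells exposed to compound 1 hr at 37C, then Mito-MPS dye 30 min. Ratio read of aggregate (540/590 nm) versus monomer (490/535 nm) fluorescence.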

[6] = qHTS assay to test for compound auto fluorescence at 590 nm (red) in HepG2 cells (AID 720674)
Method in brief: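 HepG2 cells, 2,000 per well in MEM with 10% FBS, attached overnight at 37 C, then got 23 nL compound or DMSO. After 1 hr at 37 C, 5% CO2, red fluorescence was read at 540/590 nm against Rose Bengal sodium as reference.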

[7] = qHTS assay to test for compound auto fluorescence at 535 nm (green) in HepG2 cells (AID 720675)
[8] = qHTS assay to test for compound auto fluorescence at 460 nm (blue) in HEK293 cells (AID 720678)
Method in brief: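 HEK293 cells (2,000 per well, medium with 10% dialyzed FBS) attached for 4-5 hr at 37C, then received compound and stood overnight at 37C, 5% CO2. Blue fluorescence was read at Ex/Em 405/460 nm and expressed relative to triamterene.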

[9] = qHTS assay to test for compound auto fluorescence at 590 nm (red) in HEK293 cells (AID 720679)
Method in brief: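 HEK293 cells (2,000/well, medium with 10% dialyzed FBS) attached for 4-5 hr at 37C, received 23 nL compound and were incubated overnight at 37C, 5% CO2. Red fluorescence was then read at 540/590nm Ex/Em, referenced to Rose Bengal sodium.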

[10] = qHTS assay to test for compound auto fluorescence at 535 nm (green) in HEK293 cells (AID 720680)
[11] = qHTS assay to test for compound auto fluorescence at 460 nm (blue) in HEK293 cell free culture (AID 720681)
Method in brief: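 Compounds were added to cell-free DMEM with 10% FBS and fluorescence read directly. The blue channel used 405 nm excitation and 460 nm emission, with triamterene as the reference fluorophore.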

[12] = qHTS assay to test for compound auto fluorescence at 535 nm (green) in HEK293 cell free culture (AID 720682)
Method in brief: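 DMEM + 10% FBS, cell-free; cpd or DMSO pinned in; Ex485/Em535 read; output as fluorescein-equivalent signal.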

[13] = qHTS assay to test for compound auto fluorescence at 590 nm (red) in HEK293 cell free culture (AID 720683)
Method in brief: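 Cell-free wells of DMEM with 10% FBS received compound, and intrinsic fluorescence was read at excitation/emission 540/590 nm. Values expressed as equivalence to Rose Bengal sodium.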

[14] = qHTS assay to test for compound auto fluorescence at 590 nm (red) in HepG2 cell free culture (AID 720684)
Method in brief: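 Compounds are added to culture medium (MEM, 10% FBS) lacking cells, then fluorescence is read at excitation 540 nm, emission 590 nm, with Rose Bengal sodium as the equivalency standard.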

[15] = qHTS assay to test for compound auto fluorescence at 460 nm (blue) in HepG2 cell free culture (AID 720685)
Method in brief: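 Compound (23 nL) or DMSO pinned into cell-free MEM with 10% FBS; blue fluorescence read at 405/460 nm excitation/emission, expressed as auto-fluorescence equivalency to triamterene.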

[16] = qHTS assay to test for compound auto fluorescence at 535 nm (green) in HepG2 cell free culture (AID 720686)
[17] = qHTS assay to test for compound auto fluorescence at 460 nm (blue) in HepG2 cells (AID 720687)
Method in brief: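 HepG2 cells in MEM with 10% FBS, attached overnight at 37 C, were exposed to compound or DMSO for 1 hr at 37 C, 5% CO2. Blue fluorescence was read at 405/460 nm, with triamterene as reference fluorophore.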

[18] = target: Glucocorticoid receptor (Homo sapiens) (UniProt P04150); assay: qHTS assay to identify small molecule agonists of the glucocorticoid receptor (GR) signaling pathway (AID 720691; active = well fitted activation curve with a large enough effect in the signal ratio in the repeat runs, not every such curve was filed as active; the % refers to the signal ratio); conditions: GR-bla HeLa, beta-lactamase reporter ratio, 18 h; activation: at 62.4 µM (top of the series)
Glucocorticoid receptor (Homo sapiens), sequence (P04150 whole entry, looked up): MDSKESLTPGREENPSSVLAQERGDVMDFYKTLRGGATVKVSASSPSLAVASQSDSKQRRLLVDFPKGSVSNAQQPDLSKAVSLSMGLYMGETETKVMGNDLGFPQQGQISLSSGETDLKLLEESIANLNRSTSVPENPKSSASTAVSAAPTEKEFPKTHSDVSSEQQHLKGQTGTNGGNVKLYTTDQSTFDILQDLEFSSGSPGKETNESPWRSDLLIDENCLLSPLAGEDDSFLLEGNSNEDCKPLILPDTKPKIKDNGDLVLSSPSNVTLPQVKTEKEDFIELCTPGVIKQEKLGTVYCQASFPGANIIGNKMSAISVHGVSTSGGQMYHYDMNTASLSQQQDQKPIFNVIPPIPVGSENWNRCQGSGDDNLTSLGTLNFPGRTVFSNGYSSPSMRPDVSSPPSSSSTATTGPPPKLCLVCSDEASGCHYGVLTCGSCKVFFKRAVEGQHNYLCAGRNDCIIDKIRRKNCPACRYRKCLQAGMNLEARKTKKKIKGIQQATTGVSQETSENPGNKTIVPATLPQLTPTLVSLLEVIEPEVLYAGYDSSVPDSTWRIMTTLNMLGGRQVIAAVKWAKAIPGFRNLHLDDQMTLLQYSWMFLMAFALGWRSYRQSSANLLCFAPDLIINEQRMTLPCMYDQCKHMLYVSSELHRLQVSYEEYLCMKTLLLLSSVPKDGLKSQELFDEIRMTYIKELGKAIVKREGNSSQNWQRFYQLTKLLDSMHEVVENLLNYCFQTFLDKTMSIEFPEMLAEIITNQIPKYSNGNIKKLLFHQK
Method in brief: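 Beta-lactamase reporter activity, read as fluorescence intensity, was measured in GR-bla HeLa cells exposed to compounds for 18 h at 37 C and then loaded with LiveBLAzer B/G FRET substrate for 2 h at room temperature.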

[19] = target: Glucocorticoid receptor (Homo sapiens) (UniProt P04150); assay: qHTS assay to identify small molecule antagonists of the glucocorticoid receptor (GR) signaling pathway (AID 720692; active = well fitted inhibition curve with a large enough effect in the signal ratio in the repeat runs, not every such curve was filed as active; the % refers to the signal ratio)
Method in brief: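 Fluorescence from cleaved LiveBLAzer B/G FRET substrate reports GRE-driven beta-lactamase in HeLa cells; compounds are tested against 5 nM dexamethasone (final) over 18 h at 37 C, substrate incubation 2 h at room temperature.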

[20] = qHTS assay for small molecule disruptors of the mitochondrial membrane potential - cell viability (AID 720634; calls by dose curve;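 note: human HepG2 liver cancer cells; nearly all actives have a fitted effect of over 20% in size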)
Method in brief: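 Human hepatoma HepG2 cells were treated for 1 hr with test chemicals, then given m-MPI dye and CellTiter-Glo. Cell viability reflects luminescence proportional to cellular ATP.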

Measured: Potency

CO/N=C(\C(=O)N[C@@H]1C(=O)N2C(C(=O)O)=C(CSc3cnns3)CS[C@H]12)c1csc(N)n1
inactive: [1] | [2] | [3] | [4] | [5] | [6] | [7] | [8] | [9] | [10] | [11] | [12] | [13] | [14] | [15] | [16] | [17] | [18] | [19]

CNC(=O)C[C@@H](N)C(=O)N[C@@H](C(=O)N[C@@H]1C(=O)N2[C@@H]1SC(C)(C)[C@@H]2C(=O)O)c1ccc(O)cc1
inactive: [1] | [2] | [3] | [4] | [5] | [6] | [7] | [8] | [9] | [10] | [11] | [12] | [13] | [14] | [15] | [16] | [17] | [18]

CC(C)COC(=O)OCN1C(=O)CN(CCN2CC(=O)N(COC(=O)OCC(C)C)C(=O)C2)CC1=O
active: [1] 3.76 µM
inactive: [2] | [3] | [4] | [5] | [6] | [7] | [8] | [9] | [10] | [12] | [13] | [14] | [15] | [16] | [17] | [18] | [19]

Cc1cn([C@H]2C[C@H](O)[C@@H](CO)O2)c(=O)[nH]c1=O
inactive: [1] | [2] | [3] | [4] | [5] | [6] | [7] | [8] | [10] | [12] | [13] | [14] | [15] | [16] | [17] | [19]

CCCOC(=O)c1ccc(O)cc1
inactive: [1] | [2] | [3] | [4] | [6] | [7] | [8] | [10] | [11] | [13] | [14] | [15] | [16] | [17] | [18]

COC1[C@@H](O[C@@H]2O[C@H](C)[C@@H](O[C@H]3C[C@@](C)(O)[C@H](OC(=O)CC(C)C)[C@H](C)O3)[C@H](N(C)C)[C@H]2O)[C@@H](CC=O)C[C@@H](C)[C@@H](O)/C=C/C=C/C[C@@H](C)OC(=O)C[C@H]1OC(C)=O (some centres undefined)
inactive: [1] | [2] | [3] | [4] | [5] | [6] | [7] | [8] | [10] | [11] | [12] | [13] | [14] | [15] | [16] | [17] | [18] | [19]

CCN1CCCC1CNC(=O)c1cc(S(=O)(=O)CC)ccc1OC (centres undefined)
inactive: [1] | [2] | [3] | [4] | [5] | [6] | [7] | [8] | [9] | [10] | [11] | [12] | [13] | [14] | [15] | [16] | [17] | [18] | [19]

N[C@@H](Cc1cnc[nH]1)C(=O)O
inactive: [1] | [2] | [3] | [4] | [6] | [7] | [8] | [10] | [11] | [12] | [13] | [14] | [15] | [16] | [17] | [18] | [19]

N#Cc1c(N(CC(=O)O)CC(=O)O)sc(C(=O)O)c1CC(=O)O
inactive: [1] | [2] | [3] | [20] | [5] | [6] | [7] | [8] | [9] | [10] | [11] | [12] | [13] | [14] | [15] | [16] | [17]

CCCCCCCCCCCCCC(=O)OCC(COP(=O)([O-])OCC[N+](C)(C)C)OC(=O)CCCCCCCCCCCCC (centres undefined)
inactive: [1] | [2] | [3] | [4] | [20] | [6] | [7] | [8] | [9] | [10] | [12] | [13] | [14] | [15] | [16] | [17] | [18] | [19]

CSCC[C@H](NC(=O)[C@H](Cc1ccc(OS(=O)(=O)O)cc1)NC(=O)[C@@H](N)CC(=O)O)C(=O)NCC(=O)N[C@@H](Cc1c[nH]c2ccccc12)C(=O)N[C@@H](CCSC)C(=O)N[C@@H](CC(=O)O)C(=O)N[C@@H](Cc1ccccc1)C(N)=O
inactive: [1] | [2] | [3] | [4] | [5] | [6] | [7] | [8] | [9] | [10] | [11] | [12] | [13] | [14] | [15] | [16] | [17]

C=C1[C@@H]2CC[C@@H](C2)C1(C)C
inactive: [1] | [2] | [3] | [4] | [5] | [6] | [7] | [8] | [9] | [10] | [12] | [13] | [14] | [15] | [16] | [17] | [18] | [19]

NCC(O)CC(=O)O (centres undefined)
inactive: [1] | [2] | [3] | [4] | [5] | [6] | [7] | [8] | [9] | [10] | [11] | [12] | [13] | [14] | [15] | [16] | [17] | [18] | [19]

COc1cc([C@@H]2c3cc4c(cc3[C@@H](O[C@@H]3O[C@@H]5CO[C@@H](C)O[C@H]5[C@H](O)[C@H]3O)[C@H]3COC(=O)[C@H]23)OCO4)cc(OC)c1O
inactive: [2] | [3] | [4] | [6] | [7] | [8] | [9] | [10] | [12] | [13] | [14] | [15] | [16] | [17]
active: [1] 1.88 µM and 761 nM
